B1: PhoQ; a variant is named by its letters at X, in order, P23837 (parent)
chain: MKKLLRLFFPLSLRVRFLLATAAVVLVLSLAYGMVALIGYSVSFDKTTFRLLRGESNLFYTLAKWENNKLHVELPENIDKQSPTMTLIYDENGQLLWAQRDVPWLMKMIQPDWLKSNGFHEIEADVNDTSLLLSGDHSIQQQLQEVREDDDDAEMTHSVAVNVYPATSRMPKLTIVVVDTIPVELKSSYMVWSWFIYVLSANLLLVIPLLWVAAWWSLRPIEALAKEVRELEEHNRELLNPATTRELTSLVRNLNRLLKSERERYDKYRTTLTDLTHSLKTPLXXLQXXLRSLRSEKMSVSDAEPVMLEQISRISQQIGYYLHRASMRGGTLLSRELHPVAPLLDNLTSALNKVYQRKGVNISLDISPEISFVGEQNDFVEVMGNVLDNACKYCLEFVEISARQTDEHLYIVVEDDGPGIPLSKREVIFDRGQRVDTLRPGQGVGLAVAREITEQYEGKIVAGESMLGGARMEVIFGRQHSAPKDE

The values that follow come from a collection of fitness landscapes (doi:10.1126/science.1257360).

Whole data set: some 140,000 sequences, median “enrichment ratio after two sorts for PhoP signalling” near 0, cut for the highest 2% near 11. Many of the other results were omitted from the sample, so the highest values are more common in it than they were.

The assay covers variants of B1. Briefly: enrichment ratio after two sorts for PhoP signalling (ratio (wild type AVST 3.29)); higher = more functional. Particulars: with PhoP (E. coli).
Turning to KCAE, the enrichment ratio is at most 0.25.
Take ACAT: the enrichment ratio stood at 0.287.
In the case of ATPN, the enrichment ratio is at most 0.25.
On to ACAV, for which the enrichment ratio was determined as 3.32.
Consider CLIL, for which the enrichment ratio was at most 0.25.
RMFK: the enrichment ratio is at most 0.25.
On to PFPY, for which the enrichment ratio is at most 0.25.
In the case of RDQR, the enrichment ratio is at most 0.25.
On to IEIS, for which the enrichment ratio was at most 0.25.
On to IVGI, for which the enrichment ratio was at most 0.25.
Take EILP: the enrichment ratio was at most 0.25.
For ACPM, the enrichment ratio was 0.39.
As to ACNM, the enrichment ratio was at most 0.25.
For ACVM, the enrichment ratio is 12.1.
As for PFDF, the enrichment ratio is at most 0.25.
AKVQ: the enrichment ratio turned out to be 2.82.
For the variant TKVK, the enrichment ratio was at most 0.25.
For the variant TKVQ, the enrichment ratio came to 11.7.
For AKVI, the enrichment ratio amounted to 5.34.
Take TKVG: the enrichment ratio was 1.43.
Turning to KKVQ, the enrichment ratio was at most 0.25.
TKVH: the enrichment ratio turned out to be 12.3.
As to HKVI, the enrichment ratio is at most 0.25.
With TKVI, the enrichment ratio came to 30.1.
As for HKVH, the enrichment ratio was at most 0.25.
Take MKVH: the enrichment ratio is at most 0.25.
As for TKVA, the enrichment ratio came to 18.4.
With RIDW, the enrichment ratio is at most 0.25.
For SRWP, the enrichment ratio was at most 0.25.
Regarding PCHL, the enrichment ratio was at most 0.25.
In the case of IMSS, the enrichment ratio is at most 0.25.
In the case of RNRM, the enrichment ratio is at most 0.25.
In the case of QWVH it was at most 0.25.
In the case of AEDM it was at most 0.25; in that of YQHC, at most 0.25; in that of TKVV, 16.7.
For the variant HKVV, the enrichment ratio is at most 0.25.
With TKMA, the enrichment ratio was determined as 20.5.
In the case of MEMA it was at most 0.25.
On to AKVV, for which the enrichment ratio came out at 11.
Consider AKVM, for which the enrichment ratio was at most 0.25.
Turning to HKMA, the enrichment ratio was at most 0.25.
In the case of MKVM it was at most 0.25; in that of TKVM, 36.7; in that of TEIA, 5.22.
Consider RVAC, for which the enrichment ratio was at most 0.25.
For LPRF, the enrichment ratio was at most 0.25.
In the case of VFWD it was at most 0.25.
For DAPE, the enrichment ratio is at most 0.25.
As for QDDV, the enrichment ratio is at most 0.25.
With TLGP, the enrichment ratio was at most 0.25.
As to THSH, the enrichment ratio came to 12.3.
In the case of KSGH it was at most 0.25.
In the case of KLGH it was at most 0.25; in that of VEGH, at most 0.25.
On to TCGP, for which the enrichment ratio is 1.63.
In the case of NHSH it was at most 0.25.
Regarding SHSH, the enrichment ratio is 0.368.
As to TLGH, the enrichment ratio came out at 12.5.
Consider TCGH, for which the enrichment ratio was 23.5.
In the case of THGH it was 13.1; in that of HFGH, at most 0.25; in that of NPCL, at most 0.25.
In the case of WFFE, the enrichment ratio was at most 0.25.
Consider IMHM, for which the enrichment ratio is at most 0.25.
Turning to NGPM, the enrichment ratio was at most 0.25.
On to PILN, for which the enrichment ratio was at most 0.25.
Turning to REPM, the enrichment ratio was at most 0.25.
With FADW, the enrichment ratio was at most 0.25.
On to TMGP, for which the enrichment ratio was at most 0.25.
In the case of TMGH, the enrichment ratio turned out to be 15.3.
For TMTH, the enrichment ratio turned out to be 9.92.
Regarding STKH, the enrichment ratio is at most 0.25.
In the case of MCYL it was 13; in that of MEYL, 3.47; in that of MLYL, 10.2.
In the case of YTGM it was at most 0.25; in that of MNYL, 12; in that of MEGV, at most 0.25.
In the case of TTGD it was 0.456; in that of TTGM, 28.6; in that of MNNL, 0.29.
For the variant KLYL, the enrichment ratio is at most 0.25.
Take MMGV: the enrichment ratio was at most 0.25.
Consider MCGV, for which the enrichment ratio came to 13.4.
For DQFA, the enrichment ratio is at most 0.25.
As for KQAS, the enrichment ratio is at most 0.25.
With PFKG, the enrichment ratio was at most 0.25.
In the case of NGPW, the enrichment ratio was at most 0.25.
For the variant AAVK, the enrichment ratio is at most 0.25.
For MCVA, the enrichment ratio is at most 0.25.
With KAHM, the enrichment ratio is at most 0.25.
For MCWI, the enrichment ratio was 18.3.
Turning to MCYI, the enrichment ratio is 27.7.
Take TAHM: the enrichment ratio stood at 14.1.
NAHM: the enrichment ratio was at most 0.25.
Turning to MCDS, the enrichment ratio is at most 0.25.
As for MCWM, the enrichment ratio is 16.4.
With MCCK, the enrichment ratio was at most 0.25.
Consider MCRM, for which the enrichment ratio was at most 0.25.
Consider MCAY, for which the enrichment ratio is 4.41.
Turning to MCYK, the enrichment ratio was at most 0.25.
On to LMRM, for which the enrichment ratio is at most 0.25.
As to TVRL, the enrichment ratio stood at 0.897.
On to LALM, for which the enrichment ratio worked out at 8.02.
Turning to FHFV, the enrichment ratio was at most 0.25.
On to EESR, for which the enrichment ratio was at most 0.25.
For MCAM, the enrichment ratio worked out at 12.2.
On to KCGM, for which the enrichment ratio is at most 0.25.
For KCAM, the enrichment ratio is at most 0.25.
In the case of TGGM it was at most 0.25; in that of FDHM, at most 0.25.
In the case of FVHM it was at most 0.25; in that of ICGM, at most 0.25; in that of ICWM, at most 0.25.
Regarding MAHM, the enrichment ratio turned out to be 14.7.
For THGM, the enrichment ratio was found to be 12.3.
On to ICAM, for which the enrichment ratio came to 17.4.
In the case of MKAM it was at most 0.25.
Take GDQT: the enrichment ratio was at most 0.25.
For the variant TWQT, the enrichment ratio is at most 0.25.
Regarding IVCI, the enrichment ratio was at most 0.25.
Take TNFL: the enrichment ratio was at most 0.25.
Consider MCAK, for which the enrichment ratio was 21.4.
For MCVM, the enrichment ratio was at most 0.25.
In the case of MLAM, the enrichment ratio turned out to be 15.5.
With MLWM, the enrichment ratio was at most 0.25.
Take MCGM: the enrichment ratio came to 12.2.
Regarding MKFL, the enrichment ratio was 0.755.
In the case of MNFL it was 14.1; in that of MLNM, at most 0.25.
Turning to MAAK, the enrichment ratio is at most 0.25.
Regarding MKAK, the enrichment ratio is at most 0.25.
In the case of MCDM it was at most 0.25; in that of KFHC, at most 0.25; in that of RINI, at most 0.25.
For PWSK, the enrichment ratio is at most 0.25.
For the variant EKTT, the enrichment ratio is at most 0.25.
As to YVYD, the enrichment ratio is at most 0.25.
As for WNEY, the enrichment ratio is at most 0.25.
For VGWQ, the enrichment ratio was 1.18.
On to FPFF, for which the enrichment ratio is at most 0.25.
As for GAHW, the enrichment ratio is at most 0.25.
GIYF: the enrichment ratio was at most 0.25.
In the case of RKRF it was at most 0.25.
In the case of NCYL it was at most 0.25.
As for TCYL, the enrichment ratio is 16.2.
Turning to LNYL, the enrichment ratio is at most 0.25.
As for LTYL, the enrichment ratio turned out to be 0.587.
With TTDM, the enrichment ratio worked out at 22.8.
In the case of MCSQ it was 11.6; in that of ITDM, at most 0.25.
KCSQ: the enrichment ratio was at most 0.25.
As for KCYL, the enrichment ratio was at most 0.25.
In the case of YTDM it was at most 0.25; in that of MQSQ, at most 0.25; in that of LSYL, 11.2.
